TDP1 block – blocks human tyrosyl-DNA phosphodiesterase 1 | Q9NUW8 | recombinant TDP1, AlphaScreen DNA substrate cleavage | Potency, µM (top dose mostly 130 µM), without a hit: top-dose activity change, negative = inhibition, most hits filed as inhibitors | 350,000 tested, 0.28% active; note: potency is the fitted concentration of half-maximal effect; % is set by controls: 0 for no effect and ±100 for the full control effect; nearly all actives have a fitted effect of over 40% in size
Target sequence (Q9NUW8 whole entry, looked up): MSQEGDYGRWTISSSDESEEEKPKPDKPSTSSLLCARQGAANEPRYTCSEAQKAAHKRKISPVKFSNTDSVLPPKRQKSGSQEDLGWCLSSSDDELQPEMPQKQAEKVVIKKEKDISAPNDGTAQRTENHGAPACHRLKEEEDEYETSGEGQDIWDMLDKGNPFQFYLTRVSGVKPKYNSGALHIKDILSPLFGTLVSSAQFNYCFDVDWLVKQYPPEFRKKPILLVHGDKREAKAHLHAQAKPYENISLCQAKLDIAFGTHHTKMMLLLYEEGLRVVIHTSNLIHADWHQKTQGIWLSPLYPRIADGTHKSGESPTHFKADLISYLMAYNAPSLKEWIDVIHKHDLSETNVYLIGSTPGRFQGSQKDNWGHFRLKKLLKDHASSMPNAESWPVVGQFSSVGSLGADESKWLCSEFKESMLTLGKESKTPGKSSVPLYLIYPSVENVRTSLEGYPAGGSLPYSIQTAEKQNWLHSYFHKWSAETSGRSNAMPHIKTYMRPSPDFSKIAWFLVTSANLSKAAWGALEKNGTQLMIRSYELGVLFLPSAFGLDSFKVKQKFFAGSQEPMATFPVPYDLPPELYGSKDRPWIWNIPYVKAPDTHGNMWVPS
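Enzyme-compound mixtures sat 15 min at room temperature, followed by a 5 min reaction with 15 nM final substrate and 10 min with AlphaScreen beads. Recombinant human Tdp1 was used at 1 nM final.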
HepG2 viability – counter-screen for TGF-b inhibitors: cytotoxicity in HepG2 cells. Potency, µM (titrated, usually from 46.1 µM), without a hit: top-dose activity change, negative = cytotoxicity, hits mostly cytotoxic. HepG2 CAGA-GFP viability, ATP luminescence, 18 h. 410,000 tested, 0.76% active; note: potency is the fitted concentration of half-maximal effect
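CellTiter-Glo luminescence gave cytotoxicity after 18 hours at 37 degrees C. The cells were HepG2 CAGA-GFP in 1% FBS DMEM, stimulated with 500 pg/mL TGF-beta after compound addition. %Activity was normalised to no-cell wells (complete cell-killing) and DMSO (no toxicity), and curves were fitted and classified.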
IL-1B inflam inh – inflammasome signaling inhibition, IL-1 beta readout | THP-1 LPS/ATP IL-1B secretion, AlphaLISA, 16 h; active compounds read low | activity change, % at 57.5 µM | 360,000 tested, 4.7% active; in the data active = activity change below about -50%; inconclusive = mostly about -30% to -49%; note: % is set by controls: 0 for no effect and ±100 for the full control effect
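THP-1 cells pretreated 1 hr with compounds (up to 57.5 uM final), then stimulated with LPS (250 ng/mL final) plus ATP (1.25 mM final); secreted IL-1B measured by AlphaLISA after 16 hr, decreased signal indicating inhibition.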
TDP1 cell CPT – DT40-hTDP1 cell growth loss with CPT; Potency, µM (top dose mostly 46.2 µM), without a hit: at the highest dose activity change, negative = growth inhibition, hits mostly inhibitors; chicken DT40 Tdp1-/-;hTDP1 cells + 20 nM CPT, ATP luminescence, 48 h; 420,000 tested, 12% active; note: potency is the fitted concentration of half-maximal effect; % is set by controls: 0 for no effect and ±100 for the full control effect; nearly all actives have a fitted effect of over 55% in size
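Cell growth measured by CellTiter-Glo luminescence after a minimum 48 h, 37 C compound exposure with 20 nM CPT in Tdp1-knockout DT40 cells stably expressing hTDP1, seeded 400/well; qHTS titration format.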
TGFb SMAD3 inh – blocks TGF-b signaling | AID 588855 | 410,000 tested, 1.2% active | Potency, µM (top dose mostly 46.1 µM), without a hit: at the top dose activity, negative = inhibition, usual class: inhibitors | HepG2 CAGA-GFP TGF-b/SMAD3 reporter, GFP fluorescence, 18 h; TGF-beta stimulated, 500 pg/mL final; note: potency is the fitted concentration of half-maximal effect; % is set by controls: 0 for no effect and ±100 for the full control effect; nearly all actives have a fitted effect of over 65% in size
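Read-out: total well GFP (ex488/em500-530) summed from mean per-cell fluorescence. Cells: HEPG2 CAGA-GFP, 1% FBS DMEM, 18 h at 37 degrees C with 500 pg/mL final TGF-beta. Unstimulated wells served as the full-inhibition control; stimulated DMSO wells = 0%.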
TDP1 cell noCPT – qHTS for Inhibitors of human tyrosyl-DNA phosphodiesterase 1 (TDP1): qHTS in cells in absence of CPT | Potency, µM (highest dose often 46.2 µM), for inactives: at the top dose activity change, negative = growth inhibition, most hits filed as inhibitors | DT40 Tdp1-/- hTDP1 cells, no CPT, ATP luminescence, 48 h | AID 686978, 2013 | 420,000 tested, 15% active; note: potency is the fitted concentration of half-maximal effect; % is set by controls: 0 for no effect and ±100 for the full control effect; nearly all actives have a fitted effect of over 55% in size
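Stably hTDP1-transfected Tdp1-null chicken DT40 cells were treated with library compounds minus camptothecin and grown for at least 48 hr at 37 °C, after which cellular ATP was quantified by luminescence.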
Starred values were filed as active, the others as inactive; ? = inconclusive; nt = no result shown; [ ] = dose if it differs, or a comment. This is a sample that favours compounds with a hit; in the whole collection about 18% have one here. Unless noted, calls come from the whole dose curve; as a rule, active = well fitted curve in the direction sought with a large enough effect; inconclusive = small, poorly fitted or top-dose-only effect, or another doubt; inactive = no such curve, though single readings can be large; an effect the other way counts as inactive or inconclusive.

SMILES	TDP1 block	HepG2 viability	IL-1B inflam inh	TDP1 cell CPT	TGFb SMAD3 inh	TDP1 cell noCPT
CC(C)c1ccc(/C=C/C(=O)Nc2nc3ccc([N+](=O)[O-])cc3s2)cc1	4%	4%	21	-1%	1%	-19%
Cc1ccc(-c2ccnc3nc(-n4cccc4)nn23)o1	0%	-10%	28	15µM*	6%	21µM*
COCC(=O)N1CCC2CC1c1c(-c3ccc(C(F)(F)F)cc3)cccc12 (stereo unspecified)	nt	-5%	4	23µM*	-20%	?
CC(=O)Nc1ccc(OC(=O)c2ccccc2O)cc1	8%[56.1 µM]	nt	nt	0.58µM*	nt	?
COc1cc(NC(=O)COc2cccc3c2OC(C)(C)C3)cc(OC)c1OC	1%	-1%	0	13µM*	-6%	8.2µM*
Cc1ccc(Nc2nc(N)nc(CC#N)n2)cc1	4%	-44%	-9	0%	13µM*	15%
Cc1ccc(CNC(=O)c2ccc(CS(=O)(=O)Cc3ccc(C)cc3)o2)cc1	3%	-31%	nt	-27%	-25%	?
Cc1ccc(NC(=O)C2CCCN(S(=O)(=O)c3cccs3)C2)cc1 (stereo unspecified)	4%	-12%	-5	?	0%	?
C=CC[C@H](CC(=O)NCCO)C(=O)N[C@H](COC(=O)[C@H](CC=C)CC(=O)OC(C)(C)C)c1ccccc1	1%	-2%	15	-11%	-3%	-12%
COc1ccc(S(=O)(=O)N2CCC3CC2c2c(-c4ccc(C(F)(F)F)cc4)cccc23)cc1 (stereo unspecified)	nt	-18%	10	4.6µM*	-30%	5.2µM*
COc1ccc(-c2oc3c(c2C#CC2(O)CCCCC2)C(OC)CCC3)cc1 (stereo unspecified)	nt	nt	?	?	nt	-29%
NNC(=O)c1ccc(COc2ccc3c(c2)CCC3)cc1	5%	-75%	?	-29%	-1%	?
COc1ccccc1-c1cc(C(=O)NCCc2ccccc2)no1	-2%	-22%	14	13µM*	4%	15µM*
Cc1cc(C)c2nc(NNC(=O)c3ccc(S(=O)(=O)N4CCCCC4)cc3)sc2c1	9%	-20%	106	4.6µM*	?	3.3µM*
CC(C)CNc1ncnc2nc[nH]c12	nt	8%	nt	-7%	17%	?
COc1ccc(O)c(/C=N/NC(=O)c2ccc(CSc3nc(C)cc(C)n3)cc2)c1	?	-37%	59	4.6µM*	?	2.9µM*
CC(SCc1ccccc1)C(=O)NN=C1CCN(C)CC1 (stereo unspecified)	5%	-3%	-11	-25%	-6%	-11%
Cc1cc(C)c2c(CN(Cc3ccccc3)Cc3ccccc3)cc(=O)oc2c1	nt	-25%	18	23µM*	?	16µM*
CCOC(=O)C1CCN(C(=O)CSc2n[nH]c(-c3ccc(OC)cc3)n2)CC1	3%	-7%	nt	?	-25%	-8%
O=C(c1cc2ccccc2oc1=O)N1CCN(c2ccc(F)cc2)CC1	-3%	9%	nt	-25%	-3%	?
Cc1cccc(C)c1C(O)c1ncc(-c2ccccc2F)[nH]1 (stereo unspecified)	nt	6%	22	21µM*	-28%	?

Compound activity as filed in PubChem.
